PubChem BioAssay AID463082 (The Scripps Research Institute Molecular Screening Center, 2010)
Screen size: about 330,000 compounds; about 4,900 (1.5%) were called active. The entries come from a sample that favours actives as a whole. Unmarked numbers belong to inactive results.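 The calls were made as follows: active = inhibition above the mean inhibition across the screen plus 3 SD (cut at about 25% in these data); inactive = the rest.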

biological target: Platelet-activating factor acetylhydrolase (Homo sapiens) (UniProt Q13093); assay: pPAFAH enzyme inhibitors, primary screen, biochemical, fluorescence polarization, human (AID 463082); conditions: recombinant pPAFAH, FP-rhodamine probe fluorescence polarization; at 3.39 µM; active compounds read high;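 also: inhibitors block binding of the rhodamine activity-based probe so polarization drops; 0% = enzyme with DMSO and 100% = wells lacking pPAFAH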
Sequence (Q13093 whole entry, looked up): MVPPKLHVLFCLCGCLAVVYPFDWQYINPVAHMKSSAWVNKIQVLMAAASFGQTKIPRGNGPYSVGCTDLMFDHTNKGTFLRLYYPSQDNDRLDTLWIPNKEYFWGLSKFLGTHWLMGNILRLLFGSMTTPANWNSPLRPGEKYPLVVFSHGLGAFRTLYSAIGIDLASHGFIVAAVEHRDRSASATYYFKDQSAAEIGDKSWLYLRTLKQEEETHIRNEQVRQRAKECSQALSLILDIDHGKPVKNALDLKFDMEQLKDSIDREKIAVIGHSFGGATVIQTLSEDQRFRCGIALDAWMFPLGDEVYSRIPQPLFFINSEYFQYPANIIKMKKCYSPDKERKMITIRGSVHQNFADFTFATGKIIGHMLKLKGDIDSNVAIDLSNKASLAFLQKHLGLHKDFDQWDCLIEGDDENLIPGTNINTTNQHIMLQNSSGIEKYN

Row | Structure (SMILES) | inhibition
1 | Cc1cc(C)cc(OCC(=O)Nc2ccc(N3CCOCC3)cc2N2CCOCC2)c1 | 4.92%
2 | COc1cccc(/C=N/Nc2ccc(Cl)nn2)c1 | -0.67%
3 | CC(=O)Nc1ccc(S(=O)(=O)Nc2cccc(NC(=O)C(C)(C)C)c2)cc1 | 6.07%
4 | O=C(/C=C/c1cccs1)c1cc(Cl)ccc1OC(=O)N1CCOCC1 | 42.8% (active)
5 | COc1ccc(-c2n[nH]c(C)c2-c2ccccc2OC)c(O)c1 | 4.94%
6 | Cc1ccc(S(=O)(=O)NCC(=O)NNC(=O)c2ccc(Br)cc2)cc1C | -3.03%
7 | OC(CNCC1CCCO1)Cn1c2ccc(Br)cc2c2cc(Br)ccc21 (configuration not stated) | 60% (active)
8 | CCOC(=O)c1sc(NC(=O)COc2ncnc3ccccc23)c(C(=O)OCC)c1C | 0.72%
9 | CC1CCC(NC(=O)C2c3ccccc3C(=O)N2Cc2ccc3c(c2)OCO3)CC1 (configuration not stated) | -0.02%
10 | Cc1cccc(-n2c(C)cc(/C=N/NC(N)=S)c2C)c1 | -4.16%
11 | CCOC(=O)c1c(-c2ccccc2)oc2cc(Br)c(O)c(C=O)c12 | 30.1% (active)
12 | CC1CC1C(=O)OCC(=O)Nc1cccc(F)c1 (configuration not stated) | 13.3%
13 | c1ccc(C2CCC(N3CCC(N4CCCCC4)CC3)CC2)cc1 (configuration not stated) | 4.58%
14 | Cc1ccc(S(=O)(=O)N2CCCCC2)cc1NC(=O)[C@@H]1CCCN1C(=O)c1cccs1 | 4.96%
15 | Cc1ccc(C2C3=C(Nc4[nH]n(-c5ccccc5)c(=O)c42)c2ccccc2C3=O)cc1 (configuration not stated) | 34.5% (active)
16 | Cc1ccc(S(=O)(=O)NCc2cn3ccsc3n2)c(C)c1 | 3.63%

Row | Structure (SMILES) | inhibition
17 | Cc1ccc(-c2noc(CSc3nnc(-c4ccccc4)n3C)n2)cc1 | 2.63%
18 | CN(C)C(=O)c1nc2ccc(Cl)cn2c1CNCc1cccc(OC(F)(F)F)c1 | 27.7% (active)
19 | CCN(Cc1ccccc1)C(=O)Cc1ccc(OC)c(S(=O)(=O)N2CCOCC2)c1 | -1.51%
20 | CCOC(=O)c1ccc(NC(=O)C2CC(=O)N(c3ccc4c(c3)OCCO4)C2)cc1 (configuration not stated) | 29.3% (active)
21 | CCn1nc(C)c(NC(=O)/C=C/c2ccc(OC)c(COc3ccc(Br)cc3)c2)c1C | 7.11%
22 | COC(=O)[C@@]12CCCN1[C@H](c1ccc(-c3ccc(F)cc3)c(OC)c1)[C@H]1C(=O)N(C)C(=O)[C@H]12 | -3.21%
23 | CC(NS(=O)(=O)c1ccc(OCC(=O)N2CCCC2)cc1)c1ccccc1 (configuration not stated) | 14.5%
24 | O=C(O)c1cc2c(cc1NC(=O)c1c(F)cccc1Cl)OCCCO2 | -0.94%
25 | COCCn1c(=O)[nH]c(=O)c2cc(C(=O)c3cc(OC)ccc3O)cnc21 | -1.8%
26 | CCSC1=C(C#N)C(=O)n2c1cc1c2CCCC1 | 8.15%
27 | Cc1cc(C)c2nc(SCC(=O)N(C)C3CCS(=O)(=O)C3)cc(C)c2c1 (configuration not stated) | 4.97%
28 | Cc1ccc(Nc2c(F)c(F)c(F)c(F)c2C(=O)O)c(C)c1 | 8.5%
29 | CCc1nc2sc(C(=O)O)c(N)c2c2c1CCCC2 | 1.17%
30 | CCS(=O)(=O)c1ccc(-c2cccc(NC(=O)c3ccc(Br)o3)c2)nn1 | -0.56%
31 | COc1ccc2sc(-c3ccc(N(C)C)cc3)c(C#CCO)c2c1 | 17.2%
32 | Cc1cc(/C=N/Nc2ccc([N+](=O)[O-])cn2)c(C)n1-c1cccc(C(=O)O)c1 | 66.3% (active)
